Drawing on PubChem BioAssay, this text covers z-score and composite z-score for ten molecules.

Each structure is given as a SMILES string. Active and inactive are the calls of the source. Unless noted, how the calls were made is not given here.

Assay [1] can be described thus: resazurin metabolic signal in HepG2 cells – cell-based, resazurin fluorescence, 24 h, PK04 Diversity Set, profiling panel (AID 1172). The settings on record: HepG2 viability, higher = more signal. On the technique in general: Alamar Blue is a resazurin reagent that responds to reducing activity.
Assay [2] can be described thus: budding yeast growth changes without added modifier – OD600, strain BY4716, 24 h, basal condition, primary screen (AID 1173). The conditions noted are these: S. cerevisiae BY4716 growth, OD600, 24 h; higher = more signal, called active from +8 up or from −8 down.
Assay [3] is described as follows: viability profiling in MM1S myeloma cells – cell-based, resazurin fluorescence, basal, 24 h, PK04 Diversity Set, profiling panel (AID 1174).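 Further: MM1S multiple myeloma cell line.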 The settings on record: higher = more signal, called active from +8 up or from −8 down.
The target in assay [4] is Dihydroorotate dehydrogenase (quinone), mitochondrial (Plasmodium falciparum (isolate 3D7)) (UniProt Q08210). The experiment in a line: inhibition of P. falciparum DHODH – biochemical, C-terminal His tag, absorbance 600 nm, primary screen (AID 1175).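 Further: recombinant parasite enzyme with a five histidine tag at its C terminus.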 The settings on record: PfDHODH enzyme, DCIP absorbance 600 nm; higher = more signal, called active from +8 up or from −8 down.
Sequence of Dihydroorotate dehydrogenase (quinone), mitochondrial (Plasmodium falciparum (isolate 3D7)) (Q08210 whole entry, looked up): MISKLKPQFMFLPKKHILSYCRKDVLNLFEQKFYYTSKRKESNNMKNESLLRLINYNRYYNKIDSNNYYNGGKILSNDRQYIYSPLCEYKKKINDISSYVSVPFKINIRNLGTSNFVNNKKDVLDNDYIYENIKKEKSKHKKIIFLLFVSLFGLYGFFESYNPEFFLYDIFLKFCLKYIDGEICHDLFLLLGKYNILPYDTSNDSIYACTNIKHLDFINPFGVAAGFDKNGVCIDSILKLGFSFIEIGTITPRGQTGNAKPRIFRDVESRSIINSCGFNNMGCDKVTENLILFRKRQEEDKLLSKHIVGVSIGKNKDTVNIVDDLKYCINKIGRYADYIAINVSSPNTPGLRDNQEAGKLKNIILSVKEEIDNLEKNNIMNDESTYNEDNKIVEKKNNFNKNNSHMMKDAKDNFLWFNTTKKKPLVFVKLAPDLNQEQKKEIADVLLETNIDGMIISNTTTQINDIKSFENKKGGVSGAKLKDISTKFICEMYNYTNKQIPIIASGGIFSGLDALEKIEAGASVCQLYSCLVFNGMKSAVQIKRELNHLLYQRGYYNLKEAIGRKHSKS

The nature of assay [5]: inhibition of PAO1 biofilm formation – strain PAO1, LB-PBS medium, absorbance 600 nm, primary screen (AID 1176). The settings on record: P. aeruginosa PAO1 growth/biofilm, A600, 12 h; higher = more signal.
Assay [6] is described as follows: growth modulation of vineyard yeast isolate – strain RM11-1a, OD600, basal, 24 h, primary screen (AID 1177).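 Further: cultures grown under basal conditions with no added stressor.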 The conditions noted are these: S. cerevisiae RM11-1a growth, OD600, 24 h; higher = more signal, called active from +8 up or from −8 down.
A short description of assay [7]: growth of efflux-deficient E. coli DRC39 – strain DRC39, OD650, 24 h, E. coli filamentation inducers, primary screen (AID 1178).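 Further: growth measured as culture turbidity by optical density at 650 nm.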 The conditions noted are these: E. coli DRC39 acrAB, higher = more signal, called active from +8 up or from −8 down.
A short description of assay [8]: growth of efflux-deficient E. coli DRC39 – strain DRC39, OD650, 48 h, E. coli filamentation inducers, primary screen (AID 1179).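 Further: screen aims at cell division blockers that make cells filament.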 The settings on record: E. coli DRC39 delta-acrAB growth, higher = more signal, called active from +8 up or from −8 down.
Assay [9] in a line: viability profiling in RPMI8226 myeloma cells – cell-based, resazurin fluorescence, basal, 24 h, PK04 Diversity Set, profiling panel (AID 1180).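 Further: RPMI8826 multiple myeloma cell line at 5000 cells per well.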 The settings on record: higher = more signal.
In assay [10] the target is E3 ubiquitin-protein ligase XIAP (Homo sapiens) (UniProt P98170). The experiment in a line: small molecules binding XIAP protein – biophysical, small-molecule microarray, fluorescence 635 nm, primary screen (AID 1181).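 Further: score merges 667 nm emission and signal to noise over triplicate slides.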 The conditions noted are these: higher = more signal.
Sequence of E3 ubiquitin-protein ligase XIAP (Homo sapiens) (P98170 whole entry, looked up, the tested form may be a part): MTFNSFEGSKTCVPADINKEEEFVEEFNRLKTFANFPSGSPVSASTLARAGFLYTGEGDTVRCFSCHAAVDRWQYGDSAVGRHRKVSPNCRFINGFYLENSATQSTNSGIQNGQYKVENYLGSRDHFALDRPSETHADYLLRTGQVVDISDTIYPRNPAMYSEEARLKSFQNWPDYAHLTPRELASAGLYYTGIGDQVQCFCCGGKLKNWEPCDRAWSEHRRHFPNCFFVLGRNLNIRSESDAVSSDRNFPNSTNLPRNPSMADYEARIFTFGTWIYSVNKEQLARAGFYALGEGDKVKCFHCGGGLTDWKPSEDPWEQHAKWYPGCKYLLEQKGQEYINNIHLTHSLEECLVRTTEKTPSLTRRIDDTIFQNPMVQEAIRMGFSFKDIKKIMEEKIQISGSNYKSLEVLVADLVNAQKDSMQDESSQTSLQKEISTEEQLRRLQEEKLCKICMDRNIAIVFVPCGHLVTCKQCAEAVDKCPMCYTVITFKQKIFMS
Assay [11] deals with XIP peptide (Xip251-270) binding. Description: XIP fragment 251-270 binding compounds – biochemical, small-molecule microarray, fluorescence 635/667 nm, 0.1 µg/mL protein, primary screen (AID 1182). The conditions noted are these: fluorescent protein binding, 635 nm, higher = more signal, called active from +8 up or from −8 down.
In a further assay the test system is XIP peptide (Xip251-270). The experiment in a line: compounds binding XIP fragment 251-270 – biochemical, small-molecule microarray, fluorescence 635/667 nm, 0.5 µg/mL protein, primary screen (AID 1183). The conditions noted are these: fluorescence 635 nm, higher = more signal.
Assay [12] can be described thus: blood-stage malaria parasite viability loss – strain 3D7, DAPI fluorescence, 100 nL, primary screen (AID 1184).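 Further: parasites grown inside human red blood cells in medium with human serum.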 The conditions noted are these: P. falciparum 3D7 growth, 3 d, higher = more signal.
The target in assay [13] is Homeobox protein Hox-A13 (Mus musculus) (UniProt Q62424). The experiment in a line: disruptors of Hoxa13 oligonucleotide interaction – biochemical, fluorescence polarization, labeled oligonucleotide, primary screen (AID 1185). The settings on record: Hoxa13:DNA binding, 15 min, higher = more signal, called active from +8 up or from −8 down. In general terms: Fluorescence polarisation rises when a labelled molecule tumbles more slowly, as on binding a larger partner.
Sequence of Homeobox protein Hox-A13 (Mus musculus) (Q62424 whole entry, looked up): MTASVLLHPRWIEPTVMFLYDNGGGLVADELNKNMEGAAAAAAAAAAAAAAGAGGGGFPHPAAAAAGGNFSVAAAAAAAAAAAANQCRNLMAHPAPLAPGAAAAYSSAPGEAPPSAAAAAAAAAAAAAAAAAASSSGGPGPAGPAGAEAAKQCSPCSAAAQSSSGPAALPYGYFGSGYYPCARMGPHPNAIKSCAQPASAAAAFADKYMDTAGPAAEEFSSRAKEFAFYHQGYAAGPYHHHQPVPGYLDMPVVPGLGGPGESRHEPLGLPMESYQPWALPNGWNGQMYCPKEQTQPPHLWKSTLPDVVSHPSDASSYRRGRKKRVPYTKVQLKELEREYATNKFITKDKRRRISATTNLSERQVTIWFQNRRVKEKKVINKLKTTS

Assay [14] in a line: blockers of DNA damage checkpoint Chk1 activation – imaging, HeLa, hydroxyurea, phospho-Chk1 antibody, percent positive cells, primary screen (AID 1186). The conditions noted are these: hydroxyurea-induced phospho-Chk1 immunofluorescence imaging, higher = more signal.
The nature of assay [15]: blockers of DNA damage checkpoint Chk1 activation – imaging, HeLa, hydroxyurea, phospho-Chk1 nuclear intensity, primary screen (AID 1187). The conditions noted are these: hydroxyurea-induced phospho-Chk1 immunofluorescence imaging, higher = more signal.

`CCCCN1CC=CC23O[C@@H]4C=CCCOC(=O)C4[C@H]2C(=O)N(CCCCCO)[C@@H]3C1=O` (stereo not given in full): the z-score in [1] is -0.462; in assay [2] it was -0.1 (inactive); in [3], -0.401 (inactive); in assay [5] it was -0.332 (inactive); in assay [6], -0.308 (inactive); in assay [7], 0.593 (inactive). For the same molecule, the z-score in [8] is 0.923 (inactive); in assay [9], 0.769; in [12], 0.474; in [13] it was -4.72 (inactive); in assay [14], -2.17 (inactive); in [15] it was -1.9 (inactive). In addition, the composite z-score was 0.0416 (inactive) in assay [4], 0.0357 in assay [10], -0.17 (inactive) in assay [11] and 0.779 in the assay on XIP peptide (Xip251-270).
In the case of `C=C[C@H](C)[C@@H](OC(=O)Nc1ccc(SC)cc1)c1ccc(O)c2ccccc12`, the z-score in [1] was -0.752; in assay [2] it was -18.2 (active); in [3], -3.78 (inactive); in [5], 0.908 (inactive); in assay [6], -5.28 (inactive); in assay [7], -0.33 (inactive). Besides, the z-score is -0.638 (inactive) in assay [8]; -3 in assay [9]; -0.127 in assay [12]; -4.35 (inactive) in [13]; 1.16 (inactive) in assay [14]; 0.893 (inactive) in assay [15]. Further, the composite z-score in assay [4] is -1.84 (inactive); in assay [10] it was -0.258; in assay [11], 0.68 (inactive); in the assay with XIP peptide (Xip251-270) it was 0.248.
As for `C=C(CCCC)C(=O)CC[C@H](OC(=O)c1cccnc1)c1ccc(OCCO)cc1`, the z-score in assay [1] is -0.91; in assay [2] it was -0.329 (inactive); in assay [3], -3.27 (inactive); in assay [5], 1.09 (inactive); in [6], 1.32 (inactive); in assay [7], -0.911 (inactive). Also, the z-score was -0.855 (inactive) in [8]; -3.01 in assay [9]; -2.96 in assay [12]; -5.21 (inactive) in assay [13]; 0.457 (inactive) in assay [14]; 0.433 (inactive) in [15]. The composite z-score in assay [4] was -0.816 (inactive); in assay [10] it was 0.0322; in [11], 0.0908 (inactive); with XIP peptide (Xip251-270), -0.543.
For the molecule `CCCCC(=C=CC[C@H](O)c1cccc(OCCO)c1)C[C@H](O)c1ccccn1`, the z-score in assay [1] was 1.7; in [2], -1.1 (inactive); in assay [3], 1.03 (inactive); in assay [5], -0.235 (inactive); in assay [6] it was -1.49 (inactive); in assay [7] it was 1.58 (inactive). The z-score was 1.58 (inactive) in assay [8]; 1.83 in assay [9]; -1.78 in assay [12]; -4.75 (inactive) in assay [13]; -0.949 (inactive) in assay [14]; -0.278 (inactive) in assay [15]. For the same molecule, the composite z-score was -2.69 (inactive) in assay [4], -0.188 in assay [10], 0.0547 (inactive) in assay [11] and 0.661 in the assay on XIP peptide (Xip251-270).
Turning to `CC(C)[C@@H](C(=O)O)n1cc(C2(O)CCCCC2)nn1`, the z-score is 0.853 in assay [1]; -1.45 (inactive) in [2]; 0.979 (inactive) in assay [3]; 0.313 (inactive) in assay [5]; -0.513 (inactive) in assay [6]; 0.738 (inactive) in assay [7]. Besides, the z-score was -0.195 (inactive) in [8]; 0.354 in [9]; 0.564 in [12]; -0.619 (inactive) in [13]; -0.3 (inactive) in [14]; -0.12 (inactive) in [15]. Further, the composite z-score in [4] is -0.549 (inactive); in assay [10], 0.0077; in assay [11] it was 0.142 (inactive); in the assay on XIP peptide (Xip251-270), 0.297.
Turning to `OB1C=CCC(CCc2ccccc2)O1` (stereo not given), the z-score is -0.246 in [1]; -3.2 (inactive) in [2]; 0.506 (inactive) in assay [3]; 1.45 (inactive) in assay [5]; -2.36 (inactive) in [6]; 2.73 (inactive) in [7]. For the same molecule, the z-score was 0.96 (inactive) in [8]; 0.23 in [9]; -0.355 in assay [12]; -2.13 (inactive) in [13]; -0.591 (inactive) in assay [14]; -0.212 (inactive) in [15]. Also, the composite z-score in assay [4] was -0.685 (inactive); in [10], -0.275; in [11] it was -1.15 (inactive); in the assay with XIP peptide (Xip251-270) it was 0.965.
As for `COCCCNC(=O)[C@]1(Cc2ccccc2)N=C(c2ccc(OCCCO)cc2)O[C@@H]1c1ccccc1CN=[N+]=[N-]`, the z-score in assay [1] is -0.316; in [2] it was -1.29 (inactive); in assay [3] it was -0.491 (inactive); in [5] it was 1.8 (inactive); in assay [6] it was 0.0435 (inactive); in assay [7], 0.228 (inactive). In addition, the z-score was 1.55 (inactive) in assay [8]; -1.08 in assay [9]; -2.33 in [12]; -3.2 (inactive) in assay [13]; -0.6 (inactive) in [14]; -0.537 (inactive) in assay [15]. The composite z-score in assay [4] was -0.925 (inactive); in assay [10] it was 0.0136; in assay [11], 1.88 (inactive); in the assay on XIP peptide (Xip251-270) it was 0.711.
`C=C(CCCC)/C(=C/C[C@@H](OC(C)=O)c1ccccc1OCCO)c1cc(C(=O)OC)ccc1OC`: the z-score was 0.937 in assay [1]; -0.746 (inactive) in assay [2]; -0.909 (inactive) in assay [3]; 0.367 (inactive) in assay [5]; 0.724 (inactive) in assay [6]; 1.5 (inactive) in [7]. Moreover, the z-score was 1.04 (inactive) in assay [8]; 0.627 in assay [9]; -2.51 in assay [12]; -4.39 (inactive) in [13]; -0.402 (inactive) in assay [14]; 0.114 (inactive) in assay [15]. For the same molecule, the composite z-score is -0.04 (inactive) in assay [4], -0.02 in [10], -0.0324 (inactive) in assay [11] and 0.906 in the assay with XIP peptide (Xip251-270).
Regarding `C=CC[C@@]1(C(=O)N2CCCCC2)N=C(c2ccc(OCCCO)cc2)O[C@@H]1c1ccccc1N=[N+]=[N-]`, the z-score in assay [1] is -0.355; in assay [2] it was -1.02 (inactive); in assay [3], -1.62 (inactive); in [5], 0.302 (inactive); in [6], 0.597 (inactive); in [7] it was 0.985 (inactive). Also, the z-score in [8] was -0.682 (inactive); in assay [9] it was -0.963; in [12] it was -1.94; in assay [13], -2.64 (inactive); in assay [14], -0.679 (inactive); in assay [15], -0.667 (inactive). The composite z-score is 0.479 (inactive) in assay [4], 0.13 in assay [10], 0.195 (inactive) in assay [11] and 0.602 in the assay with XIP peptide (Xip251-270).
For `O=C1OCC=C[C@H]2OC34C=CCN(CCN5CCOCC5)C(=O)[C@H]3N(CCO)C(=O)[C@@H]4[C@@H]12` (stereo not given in full), the z-score in assay [1] was 0.226; in assay [2], -0.0819 (inactive); in assay [3], -0.176 (inactive); in [5], -0.608 (inactive); in assay [6] it was -0.31 (inactive); in [7], -0.533 (inactive). Moreover, the z-score was -0.385 (inactive) in assay [8]; -0.386 in assay [9]; 0.703 in [12]; -5.02 (inactive) in assay [13]; -0.474 (inactive) in [14]; -0.371 (inactive) in assay [15]. Also, the composite z-score is -0.424 (inactive) in assay [4], -0.28 in assay [10], 0.218 (inactive) in assay [11] and 0.775 with XIP peptide (Xip251-270).
